Screen size: about 1,000 compounds; about 360 (36%) were called active.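 How the source made its calls: active means Fitted curve of melting temperature shift crosses the 1.0 threshold at or below the sample's highest valid tested concentration; inconclusive means Flat fit with activity 30 to 70, or invalid fit; inactive means Opposite direction, flat within 30, or no crossing.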 The list is a sample of the results.

This assay deals with Fibroblast growth factor 22 (Homo sapiens) (UniProt Q9HCT0). Briefly: FGF22 ligand-induced thermal stabilization – biophysical, thermal shift, cherry-pick, FGF22 synaptogenesis inhibitor project, dose response (AID 687022). Further: reference of the scale not given here. The following applies: recombinant FGF22 thermal shift, SYPRO orange melting; series mostly up to 38 µM; Tm shift activity: at the top concentration.
Chain of Fibroblast growth factor 22 (Homo sapiens) (Q9HCT0 whole entry, looked up): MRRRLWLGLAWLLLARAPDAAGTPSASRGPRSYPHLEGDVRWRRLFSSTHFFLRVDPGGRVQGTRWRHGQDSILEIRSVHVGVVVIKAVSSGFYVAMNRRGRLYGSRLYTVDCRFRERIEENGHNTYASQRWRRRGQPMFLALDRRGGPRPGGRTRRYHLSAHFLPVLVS
Take `O=C(N[C@@H]1C=C[C@@H](CC(=O)N2CCCCC2)O[C@@H]1CO)c1cccc(F)c1`: the “Tm shift activity” value was -0.288% [at 42 µM] (inactive).
Under `O=C(c1ccccc1F)N1CC(=O)N2[C@@H](CO)[C@H](c3ccc(-c4ccc(F)cc4)cc3)[C@@H]2C1` stands -1.1% [at 42 µM] (inactive); under `Cc1ccccc1-c1ccccc1[C@@H]1[C@@H](C#N)N(C(=O)c2ccccc2)[C@H]1CO`, -0.262% (inactive).
Under `CCOC(=O)[C@]12CCCC=C1N(Cc1ccccc1)C(=O)[C@H](CC(=O)NCC1CCCCC1)C2` stands 0.402% (inactive).
Under `O=C(Nc1ccc2c(c1)OCO2)c1cnn2cccnc12` stands -0.154% (inactive).
Turning to `C[C@H]1CN([C@@H](C)CO)C(=O)c2cc(NC(=O)CCC(F)(F)F)ccc2O[C@H]1CN(C)CC1CC1`, the “Tm shift activity” value is -0.033% [at 10 µM] (inactive).
Under `C[C@H]1CN([C@@H](C)CO)C(=O)c2cc(NS(=O)(=O)c3ccccc3)ccc2O[C@@H]1CN(C)C` stands -0.047% (inactive); under `C[C@H](CO)N1C[C@H](C)[C@H](CN(C)S(=O)(=O)c2ccc(F)cc2)Oc2ccc(NC(=O)c3ccncc3)cc2C1=O`, -0.057% (inactive).
To `COc1cccc(NC(=O)OCCN2CCN(Cc3ccccc3)CCC2=O)c1` belongs 0.08% (inactive); to `O=C(Cn1[nH]c(=O)c2ccccc2c1=O)Nc1cccnc1`, 0.021% (inactive).
Under `COc1ccc(Br)cc1S(=O)(=O)Nc1ncccc1C` stands -0.096% (inactive).
Turning to `Cc1cccnc1NC(=O)CCCN1C(=O)c2ccccc2C1=O`, the “Tm shift activity” value is 0.14% (inactive).
To `Cc1ccc(-c2ccc([C@@H]3[C@@H](CO)N4C(=O)CN(C(=O)c5ccc(F)cc5)C[C@H]34)cc2)cc1` belongs 14.5% (inactive).
Regarding `Cc1cc(C(=O)O/N=C(\N)c2ccncc2)ccc1[N+](=O)[O-]`, the “Tm shift activity” value is -0.188% (inactive).
Under `Cc1ccc(-n2c(O)c(C=NC3CCS(=O)(=O)C3)c3ccccc3c2=O)cc1C` (centres undefined) stands -0.046% (inactive); under `COCC(=O)NC[C@H]1[C@H](c2ccc(C3=CCCC3)cc2)[C@@H](CO)N1C(C)=O`, -0.131% [at 42 µM] (inactive); under `C[C@H]1CN([C@@H](C)CO)C(=O)c2cc(NC(=O)Cc3ccccc3)ccc2O[C@H]1CN(C)Cc1ccc2c(c1)OCO2`, -0.068% (inactive).
To `COc1cc(OC)cc(C(=O)Nc2nc3ccc(S(C)(=O)=O)cc3s2)c1` belongs 0.771% (inactive); to `Cc1ccc(S(=O)(=O)Nc2ccc3c(c2)C(=O)N([C@@H](C)CO)C[C@@H](C)[C@@H](CN(C)C)O3)cc1`, -0.078% (inactive); to `C[C@@H]1CN([C@H](C)CO)S(=O)(=O)c2ccc(C#CC3CC3)cc2O[C@H]1CN(C)C(=O)c1ccncc1`, -0.481% (inactive).
To `CC(C)(CNCc1ccccc1)NS(=O)(=O)c1ccc(Cl)cc1` belongs -0.043% (inactive); to `CCCCNC(=O)c1onc(CSc2ccc(C(C)C)cc2)c1C(=O)O`, 0.765% [at 5 µM] (inactive).
Consider `Cc1noc(C)c1S(=O)(=O)N(C)C[C@H]1Oc2ccc(NS(=O)(=O)c3cccs3)cc2C(=O)N([C@@H](C)CO)C[C@H]1C`, for which the “Tm shift activity” value is -0.774% (inactive).
Under `COc1ccc(Nc2nnc(-c3ccncc3)s2)cc1Cl` stands 0.068% (inactive); under `CO[C@H](CN(C)S(=O)(=O)c1cccc(Cl)c1)[C@H](C)CN([C@@H](C)CO)S(=O)(=O)c1cccc(Cl)c1`, 0.223% [at 42 µM] (inactive); under `C[C@@H]1CN([C@@H](C)CO)C(=O)c2cccc(NC(=O)C3CC3)c2O[C@H]1CN(C)Cc1ccncc1`, 0.078% (inactive).
To `O=C(C[C@@H]1C=C[C@H](NC(=O)Nc2cc(F)ccc2F)[C@H](CO)O1)Nc1ccc(-c2ccccc2)cc1` belongs 0.09% (inactive).
To `CCC(=O)N(NC1=NS(=O)(=O)c2ccccc21)S(=O)(=O)c1ccc(C)cc1` belongs -0.105% (inactive).
Regarding `CC(C)(C)NC(=O)CN(C(=O)CNS(=O)(=O)c1ccc(Cl)cc1)c1ccc2c(c1)OCCO2`, the “Tm shift activity” value is -0.101% (inactive).
Under `O=[N+]([O-])c1ccc(Cl)c(S(=O)(=O)Nc2ccc(S(=O)(=O)N3CCOCC3)cc2)c1` stands -0.245% (inactive); under `O=[N+]([O-])c1cccc(S(=O)(=O)Nc2ccc(S(=O)(=O)Nc3nccs3)cc2)c1`, -0.075% (inactive).
Under `CC(=O)c1ccc(NS(=O)(=O)c2ccc(N)cc2)cc1` stands -0.172% (inactive).
As for `CC(=O)c1sc(NC(=O)c2cc(=O)c3ccccc3o2)nc1C`, the “Tm shift activity” value is 0.254% (inactive).
Under `CCOc1ccc(N(CC(=O)NCCSc2ccccn2)S(=O)(=O)c2ccc(Cl)cc2)cc1` stands -0.149% (inactive).
To `N#C[C@@H]1[C@H](c2ccc(-c3cccnc3)cc2)[C@H](CO)N1C(=O)Nc1ccc(F)cc1` belongs -0.106% [at 42 µM] (inactive); to `CC(C)C#Cc1cnc2c(c1)C(=O)N([C@H](C)CO)C[C@H](C)[C@H](CN(C)C(=O)c1cnccn1)O2`, -0.112% [at 42 µM] (inactive).
As to `Cc1noc(C)c1NC(=O)Nc1ccc2c(c1)CC(=O)N([C@@H](C)CO)C[C@H](C)[C@@H](CN(C)Cc1ccc3c(c1)OCO3)O2`, the “Tm shift activity” value is -0.148% (inactive).
Under `CC(C)NC(=O)Nc1ccc2c(c1)C(=O)N([C@H](C)CO)C[C@H](C)[C@@H](CN(C)C(=O)NC(C)C)O2` stands 0.003% (inactive).
`COc1cccc(NC(=O)N2C[C@H](O)COC[C@@H]3O[C@@H](CC(=O)NC4CCC4)CC[C@H]32)c1`: the “Tm shift activity” value is -0.128% (inactive).
To `COc1ccc(CCNS(=O)(=O)CCNC(=O)c2ccc3c(c2)OCO3)cc1` belongs -0.261% (inactive).
With `CSc1ccc(C(=O)NCC2CCN(C(=O)C(=O)c3cc4ccccc4o3)CC2)cc1`, the “Tm shift activity” value is -1.12% (inactive).
To `C/C(CC(=O)Nc1cccc(Cl)c1Cl)=N\NC(=O)C(=O)NC1CCCCC1` belongs 0.278% (inactive); to `O=C(CC1CC1)N1CC2(C1)[C@H](c1ccccc1)[C@H](CO)N2C(=O)c1cnccn1`, -0.016% [at 42 µM] (inactive); to `COCC(=O)Nc1ccc2c(c1)OC[C@@H](C)N(C)C[C@H](C)[C@@H](OC)CN(C)C2=O`, 0.133% (inactive).
Under `Cc1ccc(N(C(=O)c2csnn2)C(C(=O)NC2CCCC2)c2ccccn2)c(C)c1` (centres undefined) stands 0.564% (inactive); under `O=C(C1CCCC1)N1CC2(C1)[C@H](c1ccccc1)[C@@H](CO)N2CC1CC1`, -0.131% [at 42 µM] (inactive); under `C[C@H]1CN([C@@H](C)CO)C(=O)c2cc(C3=CCCC3)cnc2O[C@H]1CN(C)C(=O)CN(C)C`, 0.046% (inactive).
Regarding `Cc1cc(C(=O)Nc2cccc3c2O[C@@H](CN(C)C(=O)NC2CCCCC2)[C@@H](C)CN([C@H](C)CO)C3=O)n(C)n1`, the “Tm shift activity” value is -0.109% (inactive).
Under `Nc1n[nH]c(=S)n1/N=C1/C(=O)Nc2ccccc21` stands -1.04% [at 19.5 µM] (inactive).
With `Cc1ccc(NC(=O)COC(=O)Cn2cnc3c2c(=O)n(C)c(=O)n3C)cc1F`, the “Tm shift activity” value is -1.53% (inactive).
As to `O=C(COC(=O)CCCOc1ccc(Cl)cc1Cl)NCc1ccccc1`, the “Tm shift activity” value is -0.091% (inactive).
To `O=C(NCC[C@@H]1CC[C@@H](NS(=O)(=O)c2ccccc2)[C@@H](CO)O1)c1ccc2c(c1)OCO2` belongs -1.36% [at 42 µM] (inactive).
Under `COCC(=O)N(C)C[C@@H]1Oc2cc(C#C[C@H](C)O)ccc2S(=O)(=O)N([C@@H](C)CO)C[C@H]1C` stands -0.017% [at 42 µM] (inactive); under `CC(C)(CNS(=O)(=O)c1ccc2c(c1)OCCO2)N1CCOCC1`, -0.045% (inactive).
To `Cn1c(=O)[nH]c(=O)c2c1nc(SCC(O)CO)n2CCCc1ccccc1` (centres undefined) belongs -0.205% (inactive); to `Cc1[nH]c2ccccc2c1C(=O)C(=O)NCCOc1ccccc1`, 0.288% (inactive).
In the case of `O=[N+]([O-])c1ccc(/C=N/Nc2ccc3ccccc3c2)o1`, the “Tm shift activity” value was -0.355% (inactive).
To `CCOC(=O)[C@@H]1[C@H]2COc3cc(OC)ccc3[C@H]2N2C(=O)N(c3ccc(C)cc3)C(=O)[C@]12C` belongs -0.261% (inactive); to `C[C@H](CO)N1C[C@H](C)[C@@H](CN(C)C(=O)Nc2cccc3ccccc23)Oc2c(NS(C)(=O)=O)cccc2C1=O`, -0.1% [at 42 µM] (inactive); to `C[C@H]1CN([C@@H](C)CO)C(=O)c2cc(NC(=O)c3ccncc3)ccc2O[C@@H]1CN(C)S(=O)(=O)c1cn(C)cn1`, 0.122% (inactive).
In the case of `C[C@H]1CN([C@@H](C)CO)C(=O)c2cc(NS(=O)(=O)c3ccccc3)ccc2O[C@@H]1CN(C)Cc1ccc(C(=O)O)cc1`, the “Tm shift activity” value is -0.154% (inactive).
As to `CCCCn1cnc2c(SCc3cccc(F)c3)nc(N)nc21`, the “Tm shift activity” value is -0.433% (inactive).
As for `O=C(COc1ccccc1)NCC(=O)NC1CCCCC1`, the “Tm shift activity” value was 0.061% (inactive).
Under `O=C(C[C@@H]1CC[C@@H](NC(=O)Nc2cc(F)ccc2F)[C@H](CO)O1)NCCCN1CCOCC1` stands 0.042% [at 42 µM] (inactive); under `CCOC(=O)Cn1c2ccccc2n2nc(CCC(=O)O)c(=O)nc12`, -0.267% (inactive); under `COCC(=O)N1C[C@@H]2[C@H](c3ccccc31)[C@H](CO)N2C(=O)c1ccccc1F`, 0.006% [at 42 µM] (inactive).
To `COc1ccccc1S(=O)(=O)N(C)C[C@@H]1Oc2cc(C#CCC(C)C)ccc2S(=O)(=O)N([C@@H](C)CO)C[C@H]1C` belongs 0.178% [at 42 µM] (inactive); to `O=C(C[C@H]1C[C@@H]2c3cc(NC(=O)NC4CCCC4)ccc3O[C@@H]2[C@H](CO)O1)NCc1ccc2c(c1)OCO2`, -0.035% (inactive).
To `CCCNC(=O)COCc1cc(-c2ccc3c(c2)OCO3)on1` belongs 0.027% (inactive); to `O=C(COC(=O)CSc1ccc([N+](=O)[O-])cc1)NCCC1=CCCCC1`, -0.227% (inactive); to `O=C(NCC[C@@H]1CC[C@H](NC(=O)C2CCOCC2)[C@H](CO)O1)Nc1ccc(Cl)cc1`, 0.002% [at 42 µM] (inactive).
With `Cc1nn(-c2ccccc2)c(Cl)c1/C=N/NC(=O)c1cccnc1`, the “Tm shift activity” value was -0.238% (inactive).
Under `O=C(N/N=C/c1c[nH]c2ccccc12)c1ccc2c(c1)OCCO2` stands -0.175% (inactive); under `COc1ccc(/C=N/NC(=O)c2cccc([N+](=O)[O-])c2)cc1OC`, 0.04% (inactive).
Regarding `Cc1c(/C=N\NC(=O)c2cccc(F)c2)cnn1C`, the “Tm shift activity” value is -0.081% (inactive).
Under `COc1ccc(NS(=O)(=O)c2cccc(C(=O)NN=Cc3ccc(OC)c(O)c3)c2)cc1` stands -0.26% (inactive); under `CC(=O)Nc1ccc(C(=O)N/N=C/c2cc(Br)cc(Br)c2O)cc1`, 0.474% (inactive).
Under `CC1CC(CC(=O)NC(=S)Nc2ccccc2Cl)C(=O)O1` (centres undefined) stands -0.235% (inactive); under `CNC[C@H]1Oc2ccc(NC(=O)Cc3cn(C)c4ccccc34)cc2C(=O)N([C@H](C)CO)C[C@H]1C`, -0.055% [at 42 µM] (inactive).
For `COc1ccc(S(=O)(=O)N(C)C[C@@H]2Oc3ccc(NC(=O)Nc4ccccc4)cc3CC(=O)N([C@H](C)CO)C[C@@H]2C)cc1`, the “Tm shift activity” value is -0.087% [at 42 µM] (inactive).
As for `CC(=O)Oc1ccc(C(=O)Nc2ccccc2C(=O)N2CCCCC2)cc1`, the “Tm shift activity” value was -0.094% (inactive).
Under `COc1ccccc1C(=O)NNC(=O)c1ccc(NC(=O)c2ccccc2)cc1` stands 0.273% (inactive); under `CCCN(C)C[C@H]1Oc2cc(C#Cc3cccnc3)ccc2S(=O)(=O)N([C@H](C)CO)C[C@@H]1C`, 0.518% (inactive); under `C[C@@H]1CN([C@@H](C)CO)C(=O)c2cccc(NC(=O)c3ccc(-c4nccs4)cc3)c2O[C@@H]1CN(C)C`, 0.253% (inactive).

(Values after PubChem BioAssay AID687022 (Broad Institute, 2013).)
